PubChem BioAssay (NCI)
Compounds without any hit were thinned out: in the full panel of roughly 79,000, 15% have a hit. Activity calls are given as the source filed them. Cut-off read from the data, not from the text of the source: active = growth inhibition above about 70%; inactive = the rest.

Tests used:
[1] = NCI Yeast Anticancer Drug Screen. Data for the rad52 strain (AID 147);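 note: 0% = growth of vehicle-treated control cultures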; conditions: S. cerevisiae rad52 mutant growth inhibition, hits give high values
Outline: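 The repair-mutant yeast strain was incubated with compounds, then growth was read and inhibition derived relative to vehicle.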

[2] = NCI Yeast Anticancer Drug Screen. Data for the wt1 strain (AID 149);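 note: 0% = growth of vehicle-treated wt1 cultures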; conditions: S. cerevisiae wt1 strain (SPY 50644) growth inhibition, hits give high values
Outline: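 Vehicle-normalised growth inhibition; strain wt1; compound exposure.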

[3] = NCI Yeast Anticancer Drug Screen. Data for the rad50EPP+ strain (AID 151);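 note: 0% = growth of vehicle-treated control cultures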; conditions: S. cerevisiae rad50 mutant strain, hits give high values
Outline: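 Vehicle-normalised growth inhibition; rad50EPP+ yeast strain, altered in DNA damage repair, compound-treated.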

[4] = NCI Yeast Anticancer Drug Screen. Data for the mgt1 strain (AID 153); conditions: S. cerevisiae mgt1 mutant growth inhibition, hits give high values
Outline: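 Vehicle-normalized growth inhibition is determined in mgt1 yeast, a strain selected for a defined alteration in DNA repair or cell cycle control.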

[5] = NCI Yeast Anticancer Drug Screen. Data for the rad50 strain (AID 155);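 note: 0% = growth of vehicle-only cultures of the same strain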; conditions: S. cerevisiae rad50 strain growth inhibition, hits give high values
Outline: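 A DNA repair-deficient yeast mutant serves as the test organism; compound-induced growth inhibition is calculated against vehicle-treated cells.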

[6] = NCI Yeast Anticancer Drug Screen. Data for the mec2-1 strain (AID 157); conditions: S. cerevisiae mec2-1 strain, hits give high values
Outline: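 Mutant yeast (mec2-1) grown with compound; growth inhibition relative to vehicle control reported.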

[7] = NCI Yeast Anticancer Drug Screen. Data for the rad14 strain (AID 159);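 note: 0% = growth of vehicle-treated control cultures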; conditions: S. cerevisiae rad14 strain growth inhibition, hits give high values
Outline: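 Vehicle-treated cultures served as the baseline for growth inhibition of a DNA repair-mutant yeast strain exposed to each compound.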

[8] = NCI Yeast Anticancer Drug Screen. Data for the sgs1 mgt1 strain (AID 161);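 note: 0% = growth of cultures given vehicle only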; conditions: S. cerevisiae sgs1 mgt1 strain, hits give high values
Outline: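 Growth of a repair-deficient yeast mutant was monitored after compound treatment and expressed as inhibition relative to vehicle-treated cultures.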

[9] = NCI Yeast Anticancer Drug Screen. Data for the CLN2oe strain (AID 163);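 note: 0% = growth of vehicle-only control cultures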; conditions: S. cerevisiae CLN2oe strain, hits give high values
Outline: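 Compounds are applied to yeast harbouring a defined cell-cycle control change; reduced growth compared with vehicle-treated controls gives the value.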

[10] = NCI Yeast Anticancer Drug Screen. Data for the cln2 rad14 strain (AID 165);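 note: 0% = growth equal to vehicle treated cultures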; conditions: S. cerevisiae cln2 rad14 strain, hits give high values
Outline: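 Readout is yeast growth inhibition versus vehicle-treated controls, using a strain with cln2 and rad14 alterations exposed to compound.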

[11] = NCI Yeast Anticancer Drug Screen. Data for the bub3 strain (AID 167); conditions: S. cerevisiae bub3 mutant strain, hits give high values
Outline: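 Inhibition values come from growth of compound-treated mutant yeast normalised to vehicle-treated controls.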

[12] = NCI Yeast Anticancer Drug Screen. Data for the wt2 strain (AID 169);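 note: 0% = growth of vehicle-treated yeast cultures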; conditions: S. cerevisiae wt2 strain growth inhibition, hits give high values
Outline: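 Against vehicle-treated controls, the growth of yeast exposed to each compound was compared, and the inhibition was recorded.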

[13] = NCI Yeast Anticancer Drug Screen. Data for the mlh1 strain (AID 171);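 note: 0% = growth of vehicle-treated control cultures of the same strain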; conditions: S. cerevisiae mlh1 strain growth inhibition, hits give high values
Outline: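 Measured: yeast growth. Reference: vehicle-treated controls. Organism: strain with a defined alteration affecting DNA damage repair or cell cycle control, treated with compound.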

[14] = NCI Yeast Anticancer Drug Screen. Data for the sgs1 strain (AID 173);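 note: 0% = growth of vehicle-only control cultures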; conditions: S. cerevisiae sgs1 mutant, hits give high values
Outline: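 Each compound was added to cultures of the altered yeast strain. Growth was recorded, and inhibition was derived by comparison with vehicle controls.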

[15] = NCI Yeast Anticancer Drug Screen. Data for the mlh1 rad18 strain (AID 175); conditions: S. cerevisiae mlh1 rad18 strain growth inhibition, hits give high values
Outline: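 Genetically defined yeast (DNA repair-deficient) exposed to compounds; growth inhibition determined relative to vehicle.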

[16] = NCI Yeast Anticancer Drug Screen. Data for the rad18 strain (AID 177); conditions: S. cerevisiae rad18 mutant growth inhibition, hits give high values
Outline: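 Vehicle-treated cultures served as the baseline for scoring compound-induced growth inhibition in DNA-repair-mutant yeast.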

[17] = at 5.0 µM (retest, dose inferred, filed as 0.5)
[18] = at 50.0 µM (retest, dose inferred, filed as 5.0)

Measured: growth inhibition

CC[C@@]1(O)C[C@H](OC2CC(N(C)C)C(O)C(C)O2)c2c(O)c3c(c(O)c2[C@H]1OC1CC(N(C)C)C(O)C(C)O1)C(=O)c1cccc(O)c1C3=O (stereo partly drawn)
active: [1]; at 100.0 µM 92% | [4]; at 100.0 µM 87% | [5]; at 50.0 µM 83.1% | [5]; at 100.0 µM 90% | [6]; at 50.0 µM 85% | [7]; at 100.0 µM 83% | [8]; [18] 89% | [8]; at 50.0 µM 88.2% | [9]; at 100.0 µM 75% | [10]; [18] 71% | [10]; at 50.0 µM 75.8% | [11]; [18] 77% | [11]; at 50.0 µM 83.4% | [11]; at 100.0 µM 84% | [12]; at 100.0 µM 94% | [13]; at 100.0 µM 88% | [14]; at 100.0 µM 89% | [15]; at 50.0 µM 85% | [16]; at 100.0 µM 88%
inactive: [1]; at 1.2 µM 36% | [1]; at 3.7 µM 38% | [1]; at 11.0 µM 35% | [1]; at 33.0 µM 46% | [2]; at 1.2 µM -8% | [2]; at 3.7 µM 4% | [2]; at 11.0 µM 7% | [2]; at 33.0 µM 12% | [2]; at 100.0 µM 42% | [3]; at 1.2 µM 20% | [3]; at 3.7 µM 26% | [3]; at 11.0 µM 25% | [3]; at 33.0 µM 21% | [3]; at 100.0 µM 34% | [4]; at 1.2 µM 16% | [4]; at 3.7 µM 20% | [4]; at 11.0 µM 13% | [4]; at 33.0 µM 18% | [5]; at 1.2 µM 15% | [5]; at 3.7 µM 14% | [5]; [17] 16% | [5]; at 11.0 µM 11% | [5]; at 33.0 µM 27% | [5]; [18] 65% | [6]; at 1.2 µM 10% | [6]; at 3.7 µM -1% | [6]; [17] 10% | [6]; at 11.0 µM 3% | [6]; at 33.0 µM -4% | [6]; [18] 23% | [6]; at 100.0 µM 62% | [7]; at 1.2 µM 15% | [7]; at 3.7 µM 15% | [7]; at 11.0 µM 17% | [7]; at 33.0 µM 16% | [8]; [17] 5% | [9]; at 1.2 µM 3% | [9]; at 3.7 µM 6% | [9]; at 11.0 µM 1% | [9]; at 33.0 µM 10% | [10]; [17] 8% | [11]; at 1.2 µM 8% | [11]; at 3.7 µM 12% | [11]; [17] -9% | [11]; at 11.0 µM 6% | [11]; at 33.0 µM 10% | [12]; at 1.2 µM -21% | [12]; at 3.7 µM -24% | [12]; at 11.0 µM -44% | [12]; at 33.0 µM -4% | [13]; at 1.2 µM 20% | [13]; at 3.7 µM 20% | [13]; at 11.0 µM 16% | [13]; at 33.0 µM 10% | [14]; at 1.2 µM 14% | [14]; at 3.7 µM 9% | [14]; at 11.0 µM 11% | [14]; at 33.0 µM 18% | [15]; [17] 13% | [15]; [18] 63% | [16]; at 1.2 µM 6% | [16]; at 3.7 µM 12% | [16]; at 11.0 µM 5% | [16]; at 33.0 µM 30%
